Bioassay records: PubChem BioAssay, Johns Hopkins Ion Channel Center
Rows were chosen to be rich in hits. Some 1.6% of all compounds tested hit in one or more screens of this group.
KCNQ2 block = rat KCNQ2 potassium channel inhibitors, primary screen, cell-based, CHO-K1, FluxOR thallium flux, B-score. Potassium voltage-gated channel subfamily KQT member 2 (Rattus norvegicus), O88943. 20 min; active compounds read low. B-score at 10 µM. 310,000 compounds, 1.1% hits. AID 2156, 2009;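 active = fluorescence ratio B-score at most minus 3 library SDs, with starting brightness B-score within 2 library SDs, cut at about -5.5 in these data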
Target sequence (O88943 whole entry, looked up): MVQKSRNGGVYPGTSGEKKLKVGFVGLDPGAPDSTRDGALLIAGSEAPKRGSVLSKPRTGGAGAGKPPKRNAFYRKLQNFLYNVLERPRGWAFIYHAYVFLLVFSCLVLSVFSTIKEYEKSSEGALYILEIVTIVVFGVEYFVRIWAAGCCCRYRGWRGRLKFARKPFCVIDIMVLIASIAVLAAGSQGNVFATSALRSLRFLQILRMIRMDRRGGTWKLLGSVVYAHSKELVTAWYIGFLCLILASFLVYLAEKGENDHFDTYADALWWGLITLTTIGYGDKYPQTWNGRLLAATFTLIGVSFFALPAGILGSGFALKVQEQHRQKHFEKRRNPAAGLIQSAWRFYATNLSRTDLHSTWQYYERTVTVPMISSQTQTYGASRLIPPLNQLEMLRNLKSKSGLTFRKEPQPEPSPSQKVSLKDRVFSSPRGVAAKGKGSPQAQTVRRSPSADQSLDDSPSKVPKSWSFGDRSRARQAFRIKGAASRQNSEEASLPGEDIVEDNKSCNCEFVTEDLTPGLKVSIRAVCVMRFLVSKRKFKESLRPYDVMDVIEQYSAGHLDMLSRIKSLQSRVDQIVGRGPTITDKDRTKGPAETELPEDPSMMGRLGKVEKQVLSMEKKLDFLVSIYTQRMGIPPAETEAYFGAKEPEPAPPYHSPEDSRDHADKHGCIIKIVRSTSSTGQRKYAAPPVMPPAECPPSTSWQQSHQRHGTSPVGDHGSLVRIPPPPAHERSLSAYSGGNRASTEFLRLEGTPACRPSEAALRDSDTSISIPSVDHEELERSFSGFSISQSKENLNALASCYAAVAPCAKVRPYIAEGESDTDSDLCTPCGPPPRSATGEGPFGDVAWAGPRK
KCNQ2 enhance = potentiators of rat KCNQ2 potassium channel | CHO-K1 KCNQ2, FluxOR thallium flux fluorescence; active compounds read high | B-score at 10 µM | 310,000 compounds, 0.54% hits;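 active = fluorescence ratio B-score at least 3 SD of library B-scores, with initial fluorescence B-score within 3 of them, cut at about 5.3 in these data; same plate scores as AID 2156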;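 also: B-score of peak minus minimum over baseline fluorescence ratio after K+ and Tl+ stimulus; positive B-score means potentiation of KCNQ2 with more thallium influx and brighter signal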
Kir21 conf inh = mouse Kir2.1 channel blockers, retest, confirmation, cell-based, FluxOR thallium flux, duplicate. shares compounds with KCNQ2 enhance. Kir2.1-expressing cells, FluxOR thallium flux fluorescence; active compounds read low. Tl flux remaining, % of negative control (active compounds read low), % at 10 µM. 2,300 compounds, 41% hits. AID 2032, 2009;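 active = Primary-screen hit whose thallium flux fell at least 3 control SD below untreated wells in both duplicates, with normal baseline fluorescence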;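 also: 0% = blank wells without stimulus and 100% = stimulated no-compound controls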
HEK293 ctr = alters thallium flux in parental HEK293 cells, Kir2.1 counter-screen; shares compounds with KCNQ2 enhance; FluxOR thallium flux fluorescence; 0% = unstimulated blank wells; FluxOR signal as % of negative control (100 = no effect), % at 10 µM; 2,300 compounds, 19% hits; AID 2105;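 active = dye signal at least 3 control SD above or below untreated wells in both duplicates, raw fluorescence within 3, either direction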;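 also: percent is based on the flux ratio of peak minus minimum fluorescence over baseline F0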
CHO-K1 Tl ctr = nonspecific thallium flux increase in parental CHO-K1, confirmation, counter-screen for KCNQ2 potentiator project, cell-based, FluxOR thallium flux, duplicate. shares compounds with KCNQ2 enhance. parental CHO-K1 cells, FluxOR thallium flux fluorescence; zero = vehicle mean+3SD, 100% = vehicle-minus-blank window. activity increase over 3SD of controls, % at 10 µM. 1,200 compounds, 43% hits. AID 2282, 2010;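 active = signal rise of at least 3 SD above the untreated control mean, in both duplicate wells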;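 also: counter screen of KCNQ2 potentiator hits so any rise reflects channel-independent effects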
KCNQ1 pot spec = human KCNQ1 channel potentiation off-target, confirmation, selectivity assay for KCNQ2 potentiator project, cell-based, CHO, FluxOR thallium flux; shares compounds with KCNQ2 enhance; CHO KCNQ1 stable, FluxOR thallium flux fluorescence; beyond 3SD, as % of vehicle-control signal; activation over 3SD threshold, % at 10 µM; 1,200 compounds, 28% hits; AID 2283, 2010;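 active = fluorescence ratio rise of at least 3 SD of vehicle wells above their mean, in both replicate wells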;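 also: 0% = vehicle mean plus 3 SD and 100% = vehicle minus unstimulated blank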
KCNQ2 pot confirm = rat KCNQ2 channel potentiators, confirmation, cell-based, CHO, FluxOR thallium flux, duplicate. shares compounds with KCNQ2 enhance. CHO-KCNQ2 cells, FluxOR thallium flux fluorescence. potentiation, less the hit threshold, % at 10 µM. 1,200 compounds, 68% hits. AID 2287, 2010;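 active = fluorescence ratio rising 3 SD or more over the vehicle control mean in both replicates, plus primary screen hit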;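 also: peak minus minimum thallium fluorescence divided by baseline after K/Tl stimulus; 0% = vehicle mean plus 3 SD and 100% = vehicle minus unstimulated blank difference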
Kir21 spec = mouse Kir2.1 channel activation off-target, confirmation, selectivity assay for KCNQ2 potentiator project, cell-based, HEK293, FluxOR thallium flux. shares compounds with KCNQ2 enhance. HEK293 Kir2.1, FluxOR thallium flux fluorescence. activity over 3SD threshold, % at 10 µM. 1,200 compounds, 2% hits. AID 2345, 2010;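 active = fluorescence ratio rise of at least 3 SD above the vehicle-control mean, seen in both replicates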;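 also: 0% = vehicle mean plus 3 SD and 100% = vehicle minus no-stimulus blank window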
KCNQ2 W236L pot = potentiators of retigabine-insensitive KCNQ2 W236L, mechanism study for KCNQ2 potentiator project, cell-based, rat KCNQ2 W236L, CHO, automated patch clamp; 940 compounds, 10% hits; current increase over 3SD of negative controls (%), active compounds read high, % at 25 µM; shares compounds with KCNQ2 enhance; AID 2558, 2010; automated patch clamp current;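 active = current increase at least 3 SD of the untreated controls above them in both duplicate recordings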
The depositor's hits bear a star; i = inactive; / = no result given.

SMILES	KCNQ2 block	KCNQ2 enhance	Kir21 conf inh	HEK293 ctr	others
COc1cc(/C=C2/SC(=S)NC2=O)ccc1OS(=O)(=O)c1ccc(C)cc1	i	40*	i	i	CHO-K1 Tl ctr=0.8*;KCNQ1 pot spec=-20;KCNQ2 pot confirm=-23;Kir21 spec=-50;KCNQ2 W236L pot=i
COC(=O)c1cccc(NC(=O)c2cc(OC)c(OC)c(OC)c2Br)c1	i	/	/	/
CN(CCCC(=O)Nc1ccc(OC(F)F)cc1)S(=O)(=O)c1ccc(F)cc1	i	1.9	/	/
COc1ccc(CN2CCN(C(C)C)C(CCO)C2)cc1Cn1cncn1 (centres undefined)	i	0.79	/	/
CC1CCCCN1CCNC(=O)c1ccc2c(c1)N(Cc1ccccc1F)C(=O)c1ccccc1S2=O (centres undefined)	i	/	/	/
C=CCNc1nc(NCc2ccccc2)c(C#N)c2c1CN(C)CC2	i	/	42%*	i
Cc1cc2c(ncn2Cc2ccccc2)c([N+](=O)[O-])c1C	i	/	/	/
O=c1c2c3c(sc2nc(NCCOCCO)n1Cc1ccco1)CCCCC3	i	5.6*	i	i	CHO-K1 Tl ctr=-7;KCNQ1 pot spec=38*;KCNQ2 pot confirm=-11;Kir21 spec=-38;KCNQ2 W236L pot=6.1%*
NC(=O)C1CCN(C(=O)COc2ccc3ccccc3c2Br)CC1	i	/	/	/
O=C(Nc1cc(C(F)(F)F)ccc1N1CCCC1)C1=COCCO1	i	/	/	/
Cc1ccsc1/C=N/NC(=O)Cc1ccc(Cl)cc1	i	/	/	/
COc1cccc2sc(Nc3nnc(-c4ccc(F)cc4)o3)nc12	i	20*	i	468%*	CHO-K1 Tl ctr=-10;KCNQ1 pot spec=-15;KCNQ2 pot confirm=60*;Kir21 spec=-6;KCNQ2 W236L pot=i
COc1cccc(CC(=O)Nc2ccc3nc(C)sc3c2)c1	i	/	/	/
C=CCn1c(SCc2ccc(C#N)cc2)nnc1-c1cccc(Cl)c1	i	/	52%*	72%*
COc1cc(COCC(O)CN2CCN(CCN3C(=O)c4cccc5cccc(c45)C3=O)CC2)cc(OC)c1OC (centres undefined)	i	0.97	/	/
CCc1ccc(C(=O)C(C)OC(=O)C2COc3ccccc3O2)cc1 (centres undefined)	i	/	/	/
CCOC(=O)c1sc(NC(=O)C(C)C)c(C#N)c1C	i	0.73	/	/
CCn1cc(C(=O)N[C@H](C(=O)NCCO)C(C)C)c(=O)c2cc3c(cc21)OCO3	i	0.83	/	/
Cc1ccc2c(c1)N(CC(=O)N1CCCC1)C(=O)C(C)O2 (centres undefined)	i	0.9	/	/
O=C(CN1CCCc2ccccc21)NCCc1ccc(F)cc1	i	/	46%*	i
COc1ccccc1NC(=O)c1cc2cc(Br)ccc2cc1O	i	/	/	/
CCCCOC(=O)Cn1c(=O)n(CC(=O)OCCCC)c2ccccc21	i	/	i	i
COc1ccc(NC(C)C(=O)N/N=C/c2ccccc2OCc2cccc(Br)c2)cc1 (centres undefined)	i	/	/	/
N=c1n(Cc2ccccc2)c2ccccc2n1CC(O)COc1ccccc1 (centres undefined)	i	/	38%*	i
Oc1c(Br)cc(Br)cc1/C=N/Nc1ccc(Cl)nn1	i	11*	i	i	CHO-K1 Tl ctr=-10;KCNQ1 pot spec=-18;KCNQ2 pot confirm=13*;Kir21 spec=-12;KCNQ2 W236L pot=i
SMILES	KCNQ2 block	KCNQ2 enhance	Kir21 conf inh	HEK293 ctr	others
COC(C[C@H]1O[C@H]1[C@H](O)COCc1ccccc1)OC	i	/	/	/
O=C(O)C1Cc2c([nH]c3ccccc23)C(c2ccc3c(c2)OCO3)N1 (centres undefined)	i	/	/	/
ON/C=N/C(=S)Nc1ncc(C(F)(F)F)cc1Cl	i	11*	i	140%*	CHO-K1 Tl ctr=-1;KCNQ1 pot spec=-13;KCNQ2 pot confirm=41*;Kir21 spec=-37;KCNQ2 W236L pot=i
OC(CNCC1(N2CCCCC2)CCCCC1)COc1ccc(Cl)cc1Cl (centres undefined)	i	2.5	50%*	75%*
O=C(OCc1nnc(-c2ccc(Cl)cc2)o1)c1ccncc1	i	/	/	/
CCCCCCCn1c(=N)n(CC(O)c2ccco2)c2ccccc21 (centres undefined)	i	3.2	45%*	i
CCCN1C(=O)/C(=C/c2ccc(C)s2)NC1=S	i	15*	i	216%*	CHO-K1 Tl ctr=-6;KCNQ1 pot spec=-12;KCNQ2 pot confirm=66*;Kir21 spec=-32;KCNQ2 W236L pot=i
O=C(CN1CCN(Cc2ccc(Cl)cc2)CC1)N1CCc2ccccc21	i	0.49	35%*	i
Cc1ccccc1C1(CCN2CCCCC2)CCOC(C)(C)C1 (centres undefined)	i	0.2	/	/
Cc1cc(C)c(OCCCNCc2ccccc2)c(Br)c1	i	/	12%*	i
Cc1cc(C)n(-c2nc3ccccc3nc2N2CCN(S(=O)(=O)c3ccc(F)c(C)c3)CC2)n1	i	/	/	/
C[C@@H]1CC=C[C@H]2[C@H]1C(=O)N(Cc1ccccc1)[C@H]2c1ccoc1	i	/	/	/
COc1ccccc1NC(=O)NCCN1CCNC1=O	i	/	/	/
COc1ccc(CCNC(=O)CN(c2cc(C)cc(C)c2)S(=O)(=O)c2c(C)noc2C)cc1OC	i	0.17	/	/
NC(=Nc1ccccc1)Nc1ccccc1	i	5.8*	i	i	CHO-K1 Tl ctr=8.7*;KCNQ1 pot spec=-6;KCNQ2 pot confirm=20*;Kir21 spec=-23;KCNQ2 W236L pot=i
COc1cccc(C(C)NC(=O)C2CCCC2)c1 (centres undefined)	i	1.3	/	/
O=C(NNC(=S)NC(=O)c1ccc(Br)cc1)c1cccc([N+](=O)[O-])c1	i	7.6*	i	i	CHO-K1 Tl ctr=-5;KCNQ1 pot spec=-15;KCNQ2 pot confirm=-35;Kir21 spec=-38
